# Source: PubChem (National Center for Advancing Translational Sciences (NCATS))
# Rows were chosen to be rich in hits. Some 10% of all compounds tested hit in one or more screens of this group.
# IMPase cell inh – qHTS Assay for Identifying the Cell-Membrane Permeable IMPase Inhibitors; CHO-M1 cells, IP1 accumulation, HTRF TR-FRET ratio; inhibition (IP1 accumulation), % at 46.1 µM; 120,000 tested, under 10 active; active = well fitted curve in the direction sought with a large enough effect in the signal ratio, not every such curve was filed as active; inconclusive = small, poorly fitted or top-dose-only effect, or a change in a side signal; inactive = no such curve, though single readings can be large or run the other way; the % refers to the signal ratio;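 note: cells stimulated with carbachol in lithium chloride buffer; plate controls were DMSO basal wells for no effect and reference inhibitor wells for full effect; higher means more IMPase inhibition seen as more IP1 and lower FRET ratio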
# Target sequence (P97697 whole entry, looked up): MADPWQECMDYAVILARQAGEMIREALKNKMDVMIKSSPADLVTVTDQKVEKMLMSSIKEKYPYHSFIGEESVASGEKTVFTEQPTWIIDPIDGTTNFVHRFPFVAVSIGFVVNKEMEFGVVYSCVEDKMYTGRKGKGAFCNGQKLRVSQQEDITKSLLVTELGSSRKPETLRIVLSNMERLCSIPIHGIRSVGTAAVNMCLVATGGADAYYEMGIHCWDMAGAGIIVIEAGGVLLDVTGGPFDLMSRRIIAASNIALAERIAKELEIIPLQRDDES
#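 Elevated IP1 in lysates lowers TR-FRET signal (665/620 ratio and 620 channel reported). Cells were CHO-M1, given carbachol (50 uM as added) plus 50mM LiCl, pH 7.4, 30 min, 37C; compounds titrated up to 46 uM; AC50 by Hill equation.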
# ALDH1A1 inh – qHTS Assay for Inhibitors of Aldehyde Dehydrogenase 1 (ALDH1A1); Aldehyde dehydrogenase 1A1 (Homo sapiens), P00352; Purified ALDH1A1, NADH fluorescence, propionaldehyde substrate; Potency, µM (top dose mostly 75.3 µM), for the others: at the top dose activity, negative = inhibition, hits mostly inhibitors; actives 7.3% (n = 220,000); AID 1030, 2008;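 note: potency is the fitted concentration of half-maximal effect; plate controls were no enzyme wells and a reference inhibitor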
# Target sequence (P00352 whole entry, looked up): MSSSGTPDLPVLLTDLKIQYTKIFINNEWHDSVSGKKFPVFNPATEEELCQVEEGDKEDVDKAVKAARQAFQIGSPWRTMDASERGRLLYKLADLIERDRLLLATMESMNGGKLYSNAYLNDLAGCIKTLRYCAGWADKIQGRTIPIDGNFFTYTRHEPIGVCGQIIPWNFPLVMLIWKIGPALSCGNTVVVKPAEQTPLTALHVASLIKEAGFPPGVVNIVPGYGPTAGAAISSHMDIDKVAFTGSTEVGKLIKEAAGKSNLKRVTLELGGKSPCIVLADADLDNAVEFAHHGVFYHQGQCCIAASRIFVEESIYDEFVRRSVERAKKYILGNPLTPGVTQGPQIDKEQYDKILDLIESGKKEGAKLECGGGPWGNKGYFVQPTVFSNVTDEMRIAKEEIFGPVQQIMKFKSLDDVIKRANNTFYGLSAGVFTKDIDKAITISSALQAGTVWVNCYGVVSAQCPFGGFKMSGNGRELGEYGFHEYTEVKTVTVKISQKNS
# KinaseGlo FLuc – Counterscreen for Luciferase (Kinase-Glo TM) Inhibition; Kinase-Glo luciferase, ATP luminescence, 8 min; Potency, µM (top dose mostly 38.3 µM), inactives show top-dose activity change, negative = inhibition, most hits filed as inhibitors; actives 0.28% (n = 200,000); AID 1379, 2008; active = well fitted inhibition curve with a large enough effect; inconclusive = small, poorly fitted or top-dose-only effect; note: potency is the fitted concentration of half-maximal effect; nearly all actives have a fitted effect of over 60% in size
#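 Luminescence was the read-out, taken after 8-minute incubation at ambient temperature. Luciferase turned over luciferin with 10 uM ATP in imidazole pH 7.2 buffer containing KCl, MgCl2, Tween 20 and BSA.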
# Lamin A splicing – qHTS Assay for Modulators of Lamin A Splicing | HeLa LMNA splicing GFP/RFP minigene ratio, 48 h | Potency, µM (top dose mostly 46.1 µM), for inactives: top-dose ratio change, negative = inhibition, actives largely listed as inhibitors | actives 0.01% (n = 200,000) | AID 1487, 2009; active = well fitted inhibition curve with a large enough effect in the signal ratio, with a control signal flat, not every such curve was filed as active; inconclusive = small, poorly fitted or top-dose-only effect, or effect the other way, or a change in a side signal; the % refers to the signal ratio; note: potency is the fitted concentration of half-maximal effect
#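 S3 HeLa stable clones carrying a lamin A-EGFP splicing minigene plus DsRed2 were seeded at 600 cells/well in Opti-MEM with 2% FBS, pin-dosed and incubated 48 h at 37°C. Acumen cytometry (488 nm) gave the GFP/RFP total-intensity ratio.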
# HPGD block – qHTS Assay for Inhibitors of HPGD (15-Hydroxyprostaglandin Dehydrogenase). actives 4.3% (n = 150,000). 15-hydroxyprostaglandin dehydrogenase [NAD(+)] (Homo sapiens), P15428. purified HPGD, NADH fluorescence kinetic, PGE2 substrate. Potency, µM, inactives show at the highest dose activity change, negative = inhibition, actives largely listed as inhibitors; note: potency is the fitted concentration of half-maximal effect
#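 NADH formation kinetics: reaction with 30 uM PGE2 and 1 mM NAD+ (final), 20 nM enzyme, Tris-HCl pH 8 with Tween 20, after 15 min compound preincubation at room temperature. Fluorescence change, last versus first of five reads.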
# PNC inhibitor – High Content Assay for Compounds that inhibit the Assembly of the Perinucleolar Compartment; AID 2417, 2010; activity change (PNC), negative = inhibition, % at 10 µM; PC3M PTB-GFP, PNC prevalence imaging, 16 h; active compounds read low; actives 3.1% (n = 140,000);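 active = readout at or below -70, meaning at least 70% loss of cells showing the perinucleolar compartment, a nuclear body marking cancer cells; inconclusive = readout between -30 and a set limit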;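 note: plate controls were DMSO wells for no effect and camptothecin positive control wells for full effect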
#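 PC3M cells stably expressing PTB-GFP, 750–1000 cells/well, treated 16 h at 37 °C with compound (23 nl of library stock), in duplicate. After paraformaldehyde fixation and Hoechst stain, imaged at 20x; PNC prevalence scored by image analysis.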
# The depositor's hits bear a star; ? = inconclusive; . = not tested or not shown; ! = repeats disagree; [ ] = remark or other dose. Unless noted, calls come from the whole dose curve; as a rule, active = well fitted inhibition curve with a large enough effect (not every such curve was filed as active); inconclusive = small, poorly fitted or top-dose-only effect, or another doubt; inactive = no such curve, though single readings can be large or run the other way. Unless noted, % is set by controls: 0 for no effect and ±100 for the full control effect.
SMILES,IMPase cell inh,ALDH1A1 inh,KinaseGlo FLuc,Lamin A splicing,HPGD block,PNC inhibitor
CC(=O)NC(=S)NNC(=O)COc1ccc(Br)cc1,.,18µM*,1%,19%[46 µM],.,.
O=C(Nc1ccc(Cl)cc1)C(c1ccccc1)N1CCOCC1 (stereo not given),.,18µM*,-1%,.,.,.
COc1ccc(NC(=O)NC2CCN(C(C)C)CC2)c(OC)c1,-7,9%,7%,-7%,-8%,-80*
Cc1nc2ccccn2c1C(=O)NNS(=O)(=O)c1ccc(Cl)cc1,.,8.9µM*,.,.,.,.
CCOC(=O)CSc1nc(C2CC2)cc(-c2ccc(Cl)cc2)c1C#N,0,32µM*,0%,4%,?,?
COc1cc(NC(=O)CN2C(=O)CN(C)C(=O)c3ccccc32)cc(OC)c1OC,.,.,.,-10%[46 µM],.,.
CCc1nn2cc(C(=O)c3ccccc3O)cnc2c1-c1ccc(F)cc1,2,?,-1%,?,16µM*,63
C[C@H]1COC(=O)[C@H]2CCCN2C(=O)[C@@H](C)COC(=O)[C@H](Cc2ccccc2)NC1=O,.,3%[13.5 µM],.,.,.,.
CCOC(=O)C1CCN(C(C)=C2C(=O)c3ccccc3C2=O)CC1,2,18µM*,-1%,-7%,-13%,39
CCN1CCN(C(=S)NC(CC(=O)c2ccccc2)c2ccccc2)CC1 (stereo not given),.,-3%,.,.,.,.
N=C(C[C@@H](O)COc1ccccc1-c1ccccc1)N1CCCCC1,13,5%,-4%,.,5%,.
O=C(Nc1ccc(Cl)c([N+](=O)[O-])c1)C(NCCCO)c1ccccc1 (stereo not given),.,0.71µM*,3%,1%,-3%,?
COC(=O)[C@@H](N)Cc1ccc(O)c(O)c1,0,7%,-8%,?,-13%,.
CS(=O)(=O)c1nc(-c2ccccc2)cc(C(F)(F)F)n1,10,9%,0%,?,?,-100*
CCOC(=O)c1ccccc1NC(=O)c1ccc(NS(C)(=O)=O)cc1,-5,?,0%,-10%,16µM*,-24
O=C(OC(C(=O)NC1CCCC1)c1cccnc1)C1=Cc2ccccc2OC1 (stereo not given),6,?,1%,-1%,-8%,45
Cc1cc(NC(=O)Cn2c(=O)oc3cc(S(=O)(=O)N4CCCC4)ccc32)ccc1Br,.,.,.,-20%[46 µM],.,.
COc1cc2c(cc1OC)C(CCN)=NCC2,.,-7%[13.5 µM],-2%[7.66 µM],.,-14%,.
CCOc1ccc(Br)cc1S(=O)(=O)Nc1ccc(Cl)c(S(=O)(=O)N(C)C)c1,-6,0.35µM*,.,?,.,44
COC(=O)N1[C@H]2CC[C@@]3(C)CC(=O)C[C@]1(C)C3c1ccccc12,.,8%,1%,.,-8%,.
CCOc1ccc(C(=S)N2CCOCC2)cc1OCC,-8,?,5%,14%,?,?
O=C(COCc1cc(-c2cccs2)on1)NCc1ccc(Cl)cc1,.,.,.,10%[46 µM],.,.
Cc1onc(-c2c(F)cccc2Cl)c1C(=O)NCCc1ccc(S(N)(=O)=O)cc1,-3,10%,2%,?,-23%,-95*
O=C(Nc1sc2c(c1C(=O)O)CCC2)c1ccccc1,1,6%,-16%,?,18µM*,-11
O=C(Cn1c(SCc2cccc(F)c2)nc2cccnc21)Nc1ccc(F)c(Cl)c1,.,.,.,-8%[46 µM],.,.
SMILES,IMPase cell inh,ALDH1A1 inh,KinaseGlo FLuc,Lamin A splicing,HPGD block,PNC inhibitor
CCC(C)n1c(SC(C)C#N)nc2ccccc2c1=O (stereo not given),9,?,-1%,-1%,0%,22
CSCCC(NC(=O)c1ccc(Cl)cc1)C(=O)O (stereo not given),.,6%,.,.,.,.
Cc1ccc(S(=O)(=O)NC(CC(=O)N2CCOCC2)c2ccco2)cc1 (stereo not given),-8[1.84 µM],13µM*,8%,?,-10%,-91*
CCOC(=O)c1cc(-c2ccccc2)n(CCC(=O)NCCc2ccc(C)cc2)c1C,.,.,.,-24%[46 µM],.,.
O=C(NCc1ccccc1)C1(c2ccccc2)CCN(S(=O)(=O)c2ccccc2)CC1,7,8.9µM*,-4%,2%,-13%,12
CCN(CC)COC(=S)S,.,2.8µM*,-3%[7.66 µM],.,3.2µM*,.
COc1ccccc1N1CCN(C(=O)c2sc3nc(-c4ccccc4)cn3c2C)CC1,2,5%,9%,-25%,-5%,-95*
O=C1ON=C(c2ccccc2)/C1=C/c1cccnc1,.,-3%,0%,10%[46 µM],.,.
O=C(Nc1nnc(C2CC2)s1)c1cc(-c2ccccc2)nn1-c1ccccc1,1,-8%,-2%,?,-9%,-81*
Cn1c(N)c(C(=O)COC(=O)c2ccnc3ccccc23)c(=O)n(C)c1=O,.,-1%,-2%,?,?,-85*
CCN(Cc1ccncc1)Cc1c(O)ccc2ccccc12,.,10µM*,1%,.,.,.
CCOC(=O)CC1ON(C)C(=O)N1c1ccc(Cl)cc1Cl (stereo not given),26,?,8%,6%,-14%,19
O=C1c2ccccc2C(=O)N1CCCC(=O)N1CCCc2ccccc21,0,14µM*,-2%,-6%,-7%,?
NNc1ccc(Cl)nn1,.,18µM*,.,.,.,.
CC(=O)C1CCC2C3CC(C)C4=CC(=O)CC[C@@]4(C)C3C(O)C[C@@]12C (stereo not given in full),.,-1%,-10%,.,-1%,.
CCN1CCc2c(sc(NC(=S)NC(=O)c3ccc(Cl)cc3)c2C(N)=O)C1,.,10µM*,.,.,.,.
C=CC(C)(O)CC1[C@@]2(C)CCCC(C)(C)C2CC[C@]1(C)O (stereo not given in full),.,1%,-3%,.,-4%,.
CCn1ccc2c(OCC(=O)Nc3ccc(C(C)=O)cc3)cccc2c1=O,.,.,.,3%[46 µM],.,.
CCn1c2ccccc2c2cc(NC(=O)c3ccc(Br)o3)ccc21,4,2.2µM*,-2%,-3%,4.5µM*,?
CCCn1c(-c2ccc(F)cc2)nc2c(NCCCCN(C)C)nc(C)nc21,.,?,0%,.,?,.
O=S(=O)(c1cnc(Cl)c(Cl)c1)N1CCCc2ccccc21,.,3.2µM*,2%,-7%,-13%,15
CC1(C)CC(NC(=O)c2ccc3c(c2)OCO3)CC(C)(C)N1,-8,-14%,-4%,9%,-28%,-1
CCCOc1ccc(N2C(=O)CC(N3CCN(C(=O)c4ccco4)CC3)C2=O)cc1 (stereo not given),8,?,3%,-6%,7%,-7
CC1(C)CC(=O)C(C=NCCCO)=C(O)C1,-1,-5%,1%,0%,-4%,-87*
